Data reported in PubChem BioAssay (NCI).
This is part of a sample that, as a whole, favours compounds with a hit. Of some 83,000 tested, about 20% had one in any assay.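 How to read the values: 0–100, growth inhibition (40 = 60% inhibited); 0, no net growth; -100 to 0, cell death (-40 = 40% of starting cells died; -100 = all dead).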 Values without a mark were called inactive. The source made the active and inactive calls. How the source made its calls: active means growth percent below 10; inactive means the rest.

System: MDA-MB-468 breast
Experiment: NCI-60 one-dose screen, 48 h (100 = growth as untreated, 0 = no growth, -100 = all killed)
Settings: 10 µM unless noted

| Structure (SMILES) | growth |
| --- | --- |
| CN1CCN(CCCNc2nccc(-c3c(-c4ccc(F)c(O)c4)nc4sccn34)n2)S1(=O)=O | 92.9% |
| CN(C)CCOC(=O)Nc1ccccc1Cl | 113% |
| C#CCN=C[C@]12CC[C@@H](C(=C)C)[C@@H]1[C@H]1CC[C@@H]3[C@@]4(C)CCC(=O)C(C)(C)[C@@H]4CC[C@@]3(C)[C@]1(C)CC2 | 40.3% |
| CC1(c2ccccc2Cl)NC(=O)NC1=O (stereo not drawn) | 96.7% |
| Cc1ccc(-n2c3c(c(-c4ccccc4)c2-c2ccccc2)C2=NCCN2C=N3)cc1 | 81.8% |
| CCCOCc1cn[nH]n1 | 105% |
| COc1ccc(C(=O)Nc2cccc(-c3cc(=O)c4c(OC)c(OC)c(OC)cc4o3)c2)cc1 | 75.2% |
| Cc1cc2nc3c4ccc(Br)cc4n(CCN(C)C)c3nc2cc1C | -6.68% (active) |
| COc1cc(-c2nc(C(=O)Nc3ccc(C)cc3)nn2-c2ccc(F)c(F)c2)cc(OC)c1OC | 109% |
| COc1ccc(/C=C2\c3cc(OC)c(OC)c(OC)c3CC[C@@H]2O)cc1F | 13.5% |
| O=C1/C(=C/c2ccc(O)cc2)COc2ccc(O)c(O)c21 | -2.18% (active) |
| COc1cc(/C=C2\C(=O)N(Cc3ccc(Cl)cc3)c3ccccc32)cc(OC)c1OC | -18.3% (active) |
| COc1ccc(Cn2cc3c(c2-c2ccccc2)CCc2cnoc2-3)cc1 | 55.2% |
| CCN(CCNc1ccc(C)c2sc3cc(Cl)ccc3c(=O)c12)CC(C)(C)O | -19.3% (active) |
| CC(C)[C@H]1COC(=O)N1[C@@H]1C(=O)N([C@@H](CCC(=O)N2CCN(C3CCCC3)CC2)C(=O)N[C@@H]2CCCc3ccccc32)[C@@H]1/C=C/c1cccc(Br)c1 | -21.6% (active) |
| O=C1/C(=C\c2ccco2)SC(=S)N1CCc1ccc(O)cc1 | 54.9% |
| CC1(C)NCCC[C@]2(C)[C@H]3CC[C@H]4[C@H]5[C@H](C(=O)/C=C/c6cccnc6)CCC[C@]5(CO)CC[C@@]4(C)[C@]3(C)CC[C@@H]12 | -12.6% (active) |
| CCN1C(=O)/C(=c2\sc3n(c2=O)C2C(NN=3)N(CC)C(=O)N2CC)c2ccccc21 (stereo not drawn) | -13.5% (active) |
| Cc1c(Cl)cccc1C(=O)Nc1nc2c(s1)CN(C(=O)Nc1cccc(C(F)(F)F)c1)CC2 | 16.7% |
| CCN(CC)CCOc1cccc2c1C(=O)c1cccc(OCCN(CC)CC)c1C2=O | 8.32% (active) |
| Cc1ccc(NC(=O)Nc2ccc(Nc3ncnc4sc5c(c34)CCOC5)cc2)cc1Cl | 102% |
| COc1ccc(C(=O)/C=C/c2cc(-c3cc(OC)c(OC)c(OC)c3)n[nH]2)cc1OC | -94.6% (active) |
| COC(CCP(=O)(c1ccccc1)c1ccccc1)(C(=O)c1ccccc1)c1ccccc1 (stereo not drawn) | 54.7% |
| CCNCCOc1ccc(/C(=C(/CC)c2ccc(Cl)cc2)c2ccc(OCCCN(C)C)cc2)cc1 | -87% (active) |
| CC(=O)Cc1ccc(-c2ccccc2)cc1 | 93.7% |
| O=C(OCc1ccc2cccc(O)c2n1)N1CCN(C(=O)c2cc3cc(F)ccc3[nH]2)CC1 | -59.2% (active) |
| O=C(CI)NC1Oc2ccccc2-c2oc(=O)c(-c3ccccc3)cc21 (stereo not drawn) | -42.3% (active) |
| CCn1c(SCCc2ccccc2)nnc1-c1nn(-c2ccc(Cl)cc2Cl)c(-c2ccc(Cl)cc2)c1C | 45.9% |
